D1 potentiator = Potentiators of Human D1 Dopamine Receptor: qHTS; D(1A) dopamine receptor (Homo sapiens), P21728; HEK293 TREx D1 cells, calcium flux, dopamine EC20 potentiation; 360,000 compounds, 0.036% hits; potentiation, % at 10 µM; AID 504651, 2011; in the data active = potentiation above about 30%
Target sequence (P21728 whole entry, looked up): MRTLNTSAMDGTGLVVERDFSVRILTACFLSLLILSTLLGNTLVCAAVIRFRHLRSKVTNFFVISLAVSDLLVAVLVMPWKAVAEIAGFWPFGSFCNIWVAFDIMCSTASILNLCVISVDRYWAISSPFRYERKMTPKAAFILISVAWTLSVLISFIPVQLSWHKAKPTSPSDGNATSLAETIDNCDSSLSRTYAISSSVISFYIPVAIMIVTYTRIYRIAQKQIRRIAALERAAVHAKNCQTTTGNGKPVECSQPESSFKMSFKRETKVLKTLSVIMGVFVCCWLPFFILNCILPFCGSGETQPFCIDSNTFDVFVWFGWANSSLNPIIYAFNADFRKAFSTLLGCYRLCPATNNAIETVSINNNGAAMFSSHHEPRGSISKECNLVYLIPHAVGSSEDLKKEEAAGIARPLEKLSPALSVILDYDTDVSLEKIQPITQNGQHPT
DRD3 antagonist = qHTS of D3 Dopamine Receptor Antagonist: qHTS. max response, negative = inhibition, %. D3R cells, DiscoveRx beta-arrestin luminescence, antagonist mode; active compounds read low. D(3) dopamine receptor (Homo sapiens), P35462. 360,000 compounds, 2.5% hits; in the data active = max response below about -50%; inconclusive = no clear call, values can overlap the other calls
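Cells expressing the human receptor were seeded at 1500 cells/well, incubated overnight at 37 degrees C in 5% CO2, then exposed to library compounds with dopamine controls for 90 minutes at 37 degrees C before luminescent detection.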
D1 agonist = Allosteric Agonists of the Human D1 Dopamine Receptor: qHTS. D(1A) dopamine receptor (Homo sapiens), P21728. HEK293 T-REx D1 cells, calcium flux, agonist mode. activation, % at 2 µM. 360,000 compounds, 1% hits. AID 504660, 2011; in the data active = activation above about 30%
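Agonism was scored from calcium flux recorded over 180 s (1 read/s) after pintool compound addition, following a 10-cycle baseline. Cells were inducible force-coupled HEK293 TREx D1, plated overnight at 30 C and loaded with no-wash calcium dye.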
D1 antagonist = Antagonist of Human D 1 Dopamine Receptor: qHTS; 360,000 compounds, 3.2% hits; activity change, negative = inhibition, % at 10 µM; D(1A) dopamine receptor (Homo sapiens), P21728; HEK293 TREx D1 cells, calcium flux, dopamine EC80; active compounds read low; in the data active = activity change below about -30%
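After overnight tetracycline induction at 30 C, force-coupled D1 HEK293 cells took up a no-wash calcium dye at room temperature. Compounds were added and monitored 180 s, and the response to EC80 dopamine was then recorded.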
DRD3 agonist = qHTS of D3 Dopamine Receptor Agonist: qHTS; 410,000 compounds, 0.58% hits; max activation, %; D3R DiscoveRx beta-arrestin cells, luminescence, 90 min; D(3) dopamine receptor (Homo sapiens), P35462; in the data active = max activation above about 30%
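Cells at 1500/well, incubated overnight, then treated with pinned compounds (dopamine as control) for 90 min at 37 degrees C. DiscoveRx reagent added for 30 - 60 minutes at room temperature; luminescence read.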
Chronic BCR inh = qHTS Assay to Find Inhibitors of Chronic Active B-Cell Receptor Signaling. ABC-DLBCL IkBa-CBG/CBR reporter, luminescence ratio, 4 h. Potency, µM (doses to about 46.1 µM), usual class: inhibitors. 340,000 compounds, 0.05% hits; active = well fitted inhibition curve with a large enough effect in the signal ratio, with a control signal flat, not every such curve was filed as active; inconclusive = small, poorly fitted or top-dose-only effect, or effect the other way, or a change in a side signal; the % refers to the signal ratio
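TMD8 human ABC-DLBCL cells with doxycycline-inducible IκBα–green luciferase fusion and unfused red luciferase, in 0.5% FBS medium; compounds up to 46 uM, 4 h at 37C. Green/red luminescence ratio, filter-overlap corrected, fitted to concentration-response curves.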
Hits are given with their value; - = inactive; ? = inconclusive; . = not tested or not shown. Hits are enriched below; roughly 6% of the tested compounds scored in any of these assays.

SMILES	D1 potentiator	DRD3 antagonist	D1 agonist	D1 antagonist	DRD3 agonist	Chronic BCR inh
CN(CCOc1cccc(C(F)(F)F)c1)Cc1ccccc1	-	-87	-	.	-	-
O=C(c1ccco1)N1CCN(Cc2c(Cl)cccc2Cl)CC1	-	-	-	-	-	?
O=C(c1cc(COc2cccc3cnccc23)on1)N1CCCC(CCCO)C1 (stereo not given)	-	-	-	-55.5	-	-
COc1cccc(CC2(CO)CCCN(Cc3cn[nH]c3C3CCCCC3)C2)c1 (stereo not given)	-	-	-	-	-	-
Cc1ccc(S(=O)(=O)CCC(=O)NC2CCCCC2)cc1	-	-	-	-	-	-
COc1ccc(C(=O)NCC(c2cccs2)S(=O)(=O)c2cccs2)cc1 (stereo not given)	-	.	-	.	-	-
CCOC(=O)[C@]12CCC=C1N(Cc1cccc3ccccc13)C(=O)[C@H](CC(=O)NCc1ccc(OC)c(OC)c1)C2	.	-	.	.	-	.
Cc1nc(N2CCC(C)CC2)c2c(C)c(C(=O)Nc3ccccc3C(F)(F)F)sc2n1	-	-	-	-	31	?
COC(=O)c1[nH]c2cc(OC)ccc2c1NC(=O)CCN1CCCC(C)(C)C1	-	-56	-	-	-	-
CCOC(=O)c1nn2c(C(F)(F)F)cc(-c3ccc(C)cc3)nc2c1Cl	-	.	-	-	-	.
CCOC(=O)c1cnc(-c2ccccc2)nc1N1CCOCC1	-	-	-	-	-	-
N#CC1=C(N)SC(N)=C(C#N)C1CCC1CCCCC1	-	.	43	-	.	-
CCOC(=O)c1c(C)[nH]c(C)c1C(=O)COC(=O)c1cc(OC)c(OC)cc1OC	-	-	-	-31.7	-	?
COc1cc(-c2nc(C(=O)NC3CCN(Cc4ccccc4)CC3)cc3c2[nH]c2ccccc23)cc(OC)c1OC	-	-117	-	-	-	-
CC1Cc2ccccc2N1S(=O)(=O)c1cccc(C(=O)NCc2ccncc2)c1 (stereo not given)	.	-	-	-54	-	-
Fc1ccc(F)c(CNc2ncnc3cc(Cl)ccc23)c1	-	-	-	-30	-	-
Cc1cccc(NC(=O)CSc2nc3c(c(=O)[nH]2)CN(Cc2ccc4c(c2)OCO4)CC3)c1C	-	.	-	-	-	.
CCOC(=O)c1c(C)[nH]c(C)c1C(=O)COC(=O)c1cccc(S(=O)(=O)N(CC)CC)c1	-	-	-	-49.1	-	?
N#Cc1nc(Nc2ccc(F)cc2)nc(NC2CCCC2)n1	-	.	-	-	.	.
CCOc1ccc(CNS(=O)(=O)c2ccc3c(c2)CC(C)N3C(C)=O)cc1OC (stereo not given)	-	.	-	-	-	.
Clc1ccc(-c2cc(COc3ccccc3)on2)cc1	-	-	35	-	-	?
Cc1scc(CN2CCN(c3ccccc3F)CC2)c1C	-	.	-	-	-	.
CCOc1ccc(NC(=O)CSc2nc(=O)[nH]c3c2CCC3)cc1	-	.	-	.	-	-
O=C(Nc1nnc([C@H]2C[C@H](O)[C@@H](CO)O2)s1)Nc1ccc(F)cc1F	.	-	.	.	-	.
CC(Oc1ccccc1)C(=O)Nc1ccccc1C(=O)OCc1cc(=O)n2nc(C3CC3)sc2n1 (stereo not given)	-	.	-	-	-	.
SMILES	D1 potentiator	DRD3 antagonist	D1 agonist	D1 antagonist	DRD3 agonist	Chronic BCR inh
Cc1cc2cc(CNS(=O)(=O)c3ccc4ccccc4c3)ccc2n1C	-	-	-	-	-	-
Oc1ccc(Cl)cc1CNCC1CCCCC1	-	-76	-	-	-	-
N#C/C(=C\c1ccncc1)c1nc2ccccc2o1	-	-	-	-	-	?
O=C(CCn1c(=O)c2cccn2c2ccc(F)cc21)NCc1cccc(F)c1	-	-	-	-	-	-
COc1cc([N+](=O)[O-])ccc1N/C=C/C(=O)c1cccs1	-	-	42	-	-	?
COc1ccc(Nc2nc3ccccc3s2)cc1	-	-	-	-38	-	?
COc1ccc(OCc2cc(C(=O)N(C)CCC3CCOCC3)no2)c(Cl)c1	-	-	-	-41.2	-	-
O=C(c1ccco1)N1CCN(Cc2ccc(Cl)cc2)CC1	.	-	.	.	-	?
Cc1nnsc1C(=O)N/N=C/c1ccc2ccccc2c1O	-	-	138	-	-	-
COc1ccc(N(C(=O)CNC(=O)c2cccs2)C(C(=O)NCC2CCCO2)c2ccccc2)cc1 (stereo not given)	-	-	-	-	-	?
Cc1ccc(C(=O)NC2(C(F)(F)F)C(=O)Nc3c2c(=O)[nH]c(=O)n3CCc2ccccc2)cc1 (stereo not given)	-	.	-	-40.3	-	.
Cc1cccc(NC(=O)Cn2c(=O)oc3cc(S(=O)(=O)NCc4ccccc4)ccc32)c1	-	.	-	-35	-	.
Cc1noc(C)c1C(=O)OCC(=O)Nc1cccc(S(=O)(=O)N(C)C)c1	-	-	-	-	-	?
COC(=O)C1=C(C)N(Cc2ccccc2)C(=NCCc2ccccn2)N[C@H]1c1cccc(C(F)(F)F)c1	-	-	34	-	-	?
CCN1CCC(N(Cc2ccc(F)cc2)C(=O)Nc2cc(Cl)ccc2C(=O)OC)CC1	-	.	-	-	-	.
N#CC(=C1C=CC(=NO)C(Cl)=C1)c1ccccc1	.	-81.5	.	.	-	.
OC(c1cc(C(F)(F)F)nc2c(C(F)(F)F)cccc12)C1CCCCN1 (stereo not given)	34	-	160	-	-	?
O=C(COc1ccccc1)NC(=S)Nc1cccc2cc(O)ccc12	-	-	35	-	-	-
COc1cc(C(O)c2nc(-c3cccc(F)c3)cs2)ccc1F (stereo not given)	.	-	.	.	-	.
CCCCc1nn2c(=O)cc(COC(=O)c3ccc(NC(=O)c4cccc(OC)c4)cc3)nc2s1	-	.	-	-	-	.
ON=C(c1ccccc1)c1ccc2c3c(cccc13)CC2	.	-	.	.	-	.
COC(=O)c1sc(NC(=S)NC(=O)c2ccc(F)cc2)nc1C	-	.	-	-	.	-
Oc1c(Br)cc(Br)cc1/C=N/n1c(-c2ccccc2)n[nH]c1=S	-	-51	-	-	-	-

Screening data as filed in PubChem BioAssay.
